LGR2 inh: Drosophila LGR2 receptor signaling inhibition | HEK293 LGR2, CRE-luciferase, bursicon-stimulated, 4 h | inhibition, % at 9.99 µM | hit rate 0.35% among 380,000 | AID 720647;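 active means drop in luminescence signal, shown as inhibition above about 50% in the replicate tests, limit read from the data, passing the limit was not always enough; inconclusive means probably only some replicates passing the limit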;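 further: agonist challenge used bursicon conditioned medium at about half maximal strength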
EWS-Fli block: inhibitors of EWS/Fli oncoprotein transcriptional activity; A673 NR0B1-luciferase reporter, viability-normalised; inhibition, % at 12.6 µM; hit rate 0.67% among 350,000;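 active means mean inhibition of at least 50% after viability correction, with every replicate also passing that limit; inconclusive means mean reaches 50% but only one of two replicates passes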;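 further: firefly luciferase signal divided by Alamar Blue viability fluorescence both relative to DMSO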
KKLEB tox: CF airway cell cytotoxicity counter-screen. activity change (cytotoxicity), % at 5 µM. hit rate 0.36% among 360,000. KKLEB CF airway cells viability, ATPlite luminescence, overnight; hits give low values; cells stimulated with P. aeruginosa culture filtrate;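 active means corrected activity change at or below -50% at 5 µM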
TROY signal inh: TROY signaling inhibition | inhibition, % at 10 µM | hit rate 0.98% among 360,000 | Q293 LMP1-TROYcd NF-kB luciferase reporter, 4 h;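 active means compounds whose plate-normalised and pattern-corrected inhibition of the luciferase reporter signal at the single screening dose is 50% or more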
TWEAK-Fn14 inh: blocks TWEAK-Fn14 interaction in a reporter cell assay; TWEAK-stimulated Fn14 reporter cells, luciferase luminescence, 8 h; inhibition, % at 10 µM; hit rate 2% among 360,000; in the data active means inhibition above about 50%
CF NFkB inh: blocks PAF-induced NF-kB reporter in cystic fibrosis cells; KKLEB NF-kB-GFP reporter, GFP fluorescence overnight; hit rate 0.86% among 360,000; inhibition, % at 5 µM;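 active means at least 50% inhibition at 5 µM, scaled per plate between neutral and stimulator controls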;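 further: PAF is a Pseudomonas aeruginosa culture filtrate used as stimulus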
CF NFkB conf: confirmation of cystic fibrosis induced NF-kB inhibitors; shares compounds with CF NFkB inh; KKLEB CF airway cells, PAF-induced NF-kB-GFP fluorescence, overnight; inhibition, % at 5 µM; hit rate 64% among 1,300; AID 602472; in the data active means inhibition above about 40%;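 further: stimulus PAF is a Pseudomonas aeruginosa filtrate and not platelet activating factor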
Hits are given with their value; . = inactive; ? = inconclusive; / = not tested or not shown. In the library only some 2.6% were active in any assay of this set; here they are far more common.

SMILES	LGR2 inh	EWS-Fli block	KKLEB tox	TROY signal inh	TWEAK-Fn14 inh	CF NFkB inh	CF NFkB conf
COc1ccc(-n2nnnc2C(c2cccs2)N2CCC(n3c(=O)[nH]c4ccccc43)CC2)cc1 (stereo not drawn)	.	.	.	.	.	79	97
CC1CC(C)CC(C)C(O)C(C#N)=CC=CCC(C2CCCC2C(=O)O)OC(=O)CC(O)C(C)C1 (stereo not drawn)	75	.	.	81	100	86	/
Cc1cccc(C)c1-n1nnnc1C(c1ccccc1OC(F)(F)F)N1CCC(n2c(=O)[nH]c3ccccc32)CC1 (stereo not drawn)	.	.	.	.	.	73	.
C=C1C(=O)OC2CC3(C)OC3C3OC3C3=CC(OC3=O)C12 (stereo not drawn)	/	58	.	.	.	88	61
NC(Cc1ccc(O)cc1)C(=O)NN=Cc1ccc(N(CCCl)CCCl)cc1 (stereo not drawn)	.	57.4	.	.	.	.	/
O=c1[nH]c(=S)n(-c2ccc(Br)cc2)c(O)c1C=Nc1ccc(N2CCOCC2)cc1	.	.	.	.	.	.	/
O=C(Cc1ccccn1)N1CCCCN2[C@@H](CO)[C@@H](c3ccc(-c4ccccc4)cc3)[C@@H]2C1	.	.	/	/	/	/	/
COc1ccc(-n2nnnc2C(c2cccc(OC)c2OC)N2CCC(n3c(=O)[nH]c4ccccc43)CC2)cc1 (stereo not drawn)	?	.	.	.	.	84	41
Cc1ccc(N2C(=O)NC(=O)/C(=C/c3ccoc3)C2=O)cc1	.	.	.	.	.	.	/
COC(=O)[C@H]1[C@H](CO)[C@H]2Cn3c(ccc(-c4ccccc4OC)c3=O)[C@@H]1N2Cc1ccccc1	.	.	/	/	/	/	/
O=c1[nH]c2ccccc2n1C1CCN(C(c2cccc3ccccc23)c2nnnn2Cc2ccccc2)CC1 (stereo not drawn)	.	.	.	.	53	86	105
Cn1ncnc2c(=O)n(C)c(=O)nc1-2	/	/	-97.0	87.9	106.1	101.7	/
CCOc1ccc(N2C(=O)/C(=C\c3cccs3)C(=O)NC2=S)cc1	.	.	/	/	/	/	/
COC(=O)[C@@H]1[C@@H](CO)[C@@H]2Cn3c(ccc(-c4cccc(F)c4)c3=O)[C@H]1N2Cc1ccccc1	.	.	/	/	/	/	/
C=CCOC(=O)c1ccccc1N	.	.	.	.	.	.	/
CN(C)C(=O)Oc1ccc(OC(=O)N(C)C)cc1	.	/	.	.	.	.	/
C=C1C(=O)OC2CC3(C)OC3CCC(C)=CC(OC(C)=O)C12 (stereo not drawn)	40	.	.	52	76	91	89
COc1ccc(C[C@H]2NC[C@H](O)[C@H]2OC(C)=O)cc1	/	66	.	82	97	88	116
COc1cc2c(c(OC)c1OC)-c1ccc(O)cc1C(NC(C)=O)CC2 (stereo not drawn)	.	.	.	.	.	67	88
COC(=O)[C@H]1[C@H](CO)[C@H]2Cn3c(ccc(-c4cccc(OC)c4)c3=O)[C@@H]1N2C(=O)c1ccccc1F	.	.	/	/	/	/	/
O=C1NC2C(=CC(O)C(O)C2O)c2cc3c(c(O)c21)OCO3 (stereo not drawn)	106	54	-64	84	95	89	/
C=CC[C@@H](CC/C=C/C=C/CC/C=C\[C@@H]1CSC([C@@H]2C[C@@H]2C)=N1)OC	/	/	.	.	.	54	48
CCC(=O)N1[C@@H]2c3ccc(-c4ccc(F)cc4)c(=O)n3C[C@H]1[C@H](CO)[C@H]2C(=O)OC	.	.	/	/	/	/	/
COc1ccc(C#Cc2ccc([C@@H]3[C@H]4CN(C(=O)Cc5ccccc5)CCCCN4[C@H]3CO)cc2)cc1	.	.	/	/	/	/	/
COc1ccc(C(c2nnnn2-c2c(C)cccc2C)N2CCC(n3c(=O)[nH]c4ccccc43)CC2)cc1 (stereo not drawn)	.	.	.	.	.	60	.
COc1ccc(C(c2nnnn2-c2c(C)cccc2C)N2CCC3(CC2)C(=O)NCN3c2ccccc2)cc1 (stereo not drawn)	.	.	.	.	.	.	/
